# In PubChem BioAssay (NCATS):
# Records with an inconclusive call do not appear. A call without a number means that no potency is given here. The source made the active and inactive calls. Unless noted, calls follow the shape of the dose curve; as a rule, active = well fitted curve in the direction sought with a large enough effect; inconclusive = small, poorly fitted or top-dose-only effect, or another doubt; inactive = no such curve, though single readings can be large; an effect the other way counts as inactive or inconclusive.
# Key:
# [1] = system: Zika virus NS2B-NS3 protease; experiment: Primary screen GU AMC qHTS for Zika virus inhibitors (AID 1347154); also: nearly all actives have a fitted effect of over 70% in size
# Procedure, shortened: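 Unlinked Zika NS2B hydrophilic domain/NS3 protease domain noncovalent complex (25 nM final) in 10 mM Tris-HCl pH 8.0, 0.01% Tween 20, with AMC peptide substrate. Fluorescence (ex 340, em 450 nm) change over 15 min, room temperature; percent inhibition fitted to 4-parameter Hill equation.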
# [2] = Primary qHTS for small molecule stabilizers of the endoplasmic reticulum resident proteome: Secreted ER Calcium Modulated Protein (SERCaMP) assay (AID 1508630)
# Procedure, shortened: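 GLuc-SERCaMP-expressing SH-SY5Y cells, pretreated 16 h with compound, are challenged with thapsigargin to empty ER calcium stores; after 4 h, coelenterazine is added directly to the medium and luminescence is imaged.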
# [3] = AP1 Signaling Pathway (AID 357; active = well fitted curve in either direction with a large enough effect, not every such curve was filed as active;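 also: ME-180 reporter cells stimulated with EGF at its EC50 level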); conditions: ME-180 (cervical carcinoma) AP-1-bla reporter, EGF-induced, beta-lactamase ratio, 5 h; at 38 µM (top of the series)
# Procedure, shortened: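 Titration-series screen for positive or negative modulators of EC50 EGF-induced signaling in ME-180 cells carrying an AP-1-driven beta-lactamase reporter. After 5 hours at 37 degrees Celsius, CCF4 460nm/530nm emission ratio gave %Activity; AC50 values derived.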
# [4] = molecular target: Cytochrome P450 1A2 (Homo sapiens) (UniProt P05177); experiment: p450-cyp1a2 (AID 410; calls by dose curve)
# Chain of Cytochrome P450 1A2 (Homo sapiens) (P05177 whole entry, looked up): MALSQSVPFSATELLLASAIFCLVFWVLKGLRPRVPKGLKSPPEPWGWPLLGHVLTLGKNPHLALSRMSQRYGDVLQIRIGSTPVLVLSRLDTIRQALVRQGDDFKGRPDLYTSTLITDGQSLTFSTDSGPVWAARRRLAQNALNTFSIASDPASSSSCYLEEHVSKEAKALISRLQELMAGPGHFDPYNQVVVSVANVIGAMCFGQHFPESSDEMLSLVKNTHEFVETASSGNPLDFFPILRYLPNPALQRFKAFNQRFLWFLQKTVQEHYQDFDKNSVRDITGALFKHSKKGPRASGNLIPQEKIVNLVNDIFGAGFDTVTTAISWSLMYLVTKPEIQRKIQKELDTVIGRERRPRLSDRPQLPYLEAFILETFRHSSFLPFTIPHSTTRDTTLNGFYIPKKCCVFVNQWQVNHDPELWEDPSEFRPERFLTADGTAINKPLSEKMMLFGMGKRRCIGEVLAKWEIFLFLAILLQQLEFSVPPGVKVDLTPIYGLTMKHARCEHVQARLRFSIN
# Procedure, shortened: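 20nM CYP1A2 with 100uM Luciferin-ME (at Km) in 100mM KPO4; compound preincubated 10 min, NADPH regeneration added, 60 min at room temperature. Luciferin quantified by luminescence after detection reagent; normalized to 57 uM furafylline.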
# [5] = NFAT Signaling Pathway (AID 444; active = well fitted curve in either direction with a large enough effect, not every such curve was filed as active;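 also: carbachol stimulus at about its EC50 of 1 µM final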); conditions: Jurkat NFAT-bla M1, carbachol, beta-lactamase ratio, 5 h; at 38 µM (top of the series)
# Procedure, shortened: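 Jurkat cells carrying an NFAT-driven β-lactamase reporter and co-transfected muscarinic M1 receptor were treated with compound plus carbachol (1 uM final, an EC50 level) for 5 h at 37 °C. CCF4 loading followed for 1 h at RT; 460/530 nm ratio gave %activity.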
# [6] = molecular target: Glucocorticoid receptor (Homo sapiens) (UniProt P04150); experiment: GR-GFP Redistribution (AID 450;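 active = compounds whose dose series gives a full or clear partial fitted curve of increased nuclear translocation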; also: potency is read from the fitted curve at half-maximal effect); conditions: U2OS GR-GFP nuclear translocation, laser cytometry, 2 h
# Chain of Glucocorticoid receptor (Homo sapiens) (P04150 whole entry, looked up, the tested form may be a part): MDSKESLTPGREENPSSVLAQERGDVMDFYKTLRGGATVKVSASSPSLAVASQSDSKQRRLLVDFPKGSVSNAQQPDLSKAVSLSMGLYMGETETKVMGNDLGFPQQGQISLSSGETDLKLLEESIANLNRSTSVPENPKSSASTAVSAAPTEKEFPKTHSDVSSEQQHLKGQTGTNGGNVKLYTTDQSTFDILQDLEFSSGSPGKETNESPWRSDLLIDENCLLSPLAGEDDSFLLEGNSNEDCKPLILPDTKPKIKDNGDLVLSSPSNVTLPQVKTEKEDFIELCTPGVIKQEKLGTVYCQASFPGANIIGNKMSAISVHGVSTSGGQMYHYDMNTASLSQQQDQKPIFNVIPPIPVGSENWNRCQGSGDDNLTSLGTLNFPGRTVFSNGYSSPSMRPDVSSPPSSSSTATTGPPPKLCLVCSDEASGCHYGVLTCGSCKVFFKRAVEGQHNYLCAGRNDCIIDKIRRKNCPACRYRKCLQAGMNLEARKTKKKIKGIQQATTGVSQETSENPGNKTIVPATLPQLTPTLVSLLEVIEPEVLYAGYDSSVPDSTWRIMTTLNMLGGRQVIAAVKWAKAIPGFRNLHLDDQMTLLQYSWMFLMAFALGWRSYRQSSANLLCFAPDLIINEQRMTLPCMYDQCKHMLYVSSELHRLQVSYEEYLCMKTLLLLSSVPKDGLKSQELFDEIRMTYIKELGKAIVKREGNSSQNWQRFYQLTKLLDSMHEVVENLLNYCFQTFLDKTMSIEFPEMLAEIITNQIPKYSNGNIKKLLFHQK
# [7] = molecular target: Glucocorticoid receptor (Homo sapiens) (UniProt P04150); experiment: GR-EFC Redistribution (AID 451; calls by dose curve; also: potency is read from the fitted curve at half-maximal effect); conditions: CHO-K1 GR-EFC translocation, beta-gal luminescence, 2 h
# Procedure, shortened: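 CHO-K1 cells stably expressing nuclear-localized β-gal enzyme acceptor and GR fused C-terminally to the enzyme donor fragment; ligand-driven nuclear translocation restores β-gal by complementation. Compounds titrated up to 46 uM final, 2 h at 37 °C; luminescence read.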
# [8] = molecular target: Mitogen-activated protein kinase 10 (Mus musculus) (UniProt Q61831); experiment: JNK3 AlphaScreen Assay (AID 530; active = well fitted curve in either direction with a large enough effect, not every such curve was filed as active;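 also: kinase came from lysate of stimulated human HepG2 cells; signal reports phosphorylation of biotinylated GST-cJun 1-79 at Ser73 with 10 µM ATP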)
# Procedure, shortened: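 Inhibitors reduce antibody binding to phosphorylated biotin-cJun, lowering AlphaScreen luminescence. Lysates from HepG2 cells pre-activated by IL-1beta plus TNF-alpha supplied JNK3; compounds were titrated.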
# [9] = molecular target: 3',5'-cyclic-AMP phosphodiesterase 4B (Homo sapiens) (UniProt Q07343); experiment: qHTS Assay for Inhibitors of PDE-IV (AID 607; active = well fitted activation curve with a large enough effect in the main read-out, with a control signal flat, not every such curve was filed as active)
# Chain of 3',5'-cyclic-AMP phosphodiesterase 4B (Homo sapiens) (Q07343 whole entry, looked up): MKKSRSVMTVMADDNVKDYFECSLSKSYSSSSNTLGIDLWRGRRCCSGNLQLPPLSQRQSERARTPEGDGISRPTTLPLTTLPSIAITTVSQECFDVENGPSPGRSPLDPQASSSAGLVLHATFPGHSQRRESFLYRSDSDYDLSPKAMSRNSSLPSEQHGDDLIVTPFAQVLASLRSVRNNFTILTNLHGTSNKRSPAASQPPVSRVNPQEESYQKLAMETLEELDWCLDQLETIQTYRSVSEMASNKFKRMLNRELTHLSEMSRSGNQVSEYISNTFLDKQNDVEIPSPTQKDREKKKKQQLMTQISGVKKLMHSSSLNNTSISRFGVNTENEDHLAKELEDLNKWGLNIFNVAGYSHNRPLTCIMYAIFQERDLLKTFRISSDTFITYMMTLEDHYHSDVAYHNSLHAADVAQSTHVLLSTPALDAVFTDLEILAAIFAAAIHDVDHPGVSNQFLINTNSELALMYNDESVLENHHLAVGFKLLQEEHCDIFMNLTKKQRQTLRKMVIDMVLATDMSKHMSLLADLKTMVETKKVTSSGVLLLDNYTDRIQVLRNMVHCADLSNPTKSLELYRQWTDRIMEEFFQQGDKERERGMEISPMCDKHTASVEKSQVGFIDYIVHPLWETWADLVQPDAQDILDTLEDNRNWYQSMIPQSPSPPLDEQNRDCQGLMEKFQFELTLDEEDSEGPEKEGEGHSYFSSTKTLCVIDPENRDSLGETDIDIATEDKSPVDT
# Procedure, shortened: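 Live HEK293 cells with a modified cyclic nucleotide-gated (CNG) channel report intracellular cAMP via membrane-potential dye fluorescence (ex 535/em 590 nm). Endogenous PDE-IV was targeted. Compounds were tested at up to 22.9 uM final; RO 20-1724 100 uM served as control.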
# [10] = molecular target: Guanine nucleotide-binding protein G(i) subunit alpha-1 (Homo sapiens) (UniProt P63096); experiment: qHTS Assay for Inhibitors of RGS12 GoLoco Motif Activity (Green Fluorophore) (AID 879);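 also: negative values mean loss of peptide binding seen as reduced polarization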
# Chain of Guanine nucleotide-binding protein G(i) subunit alpha-1 (Homo sapiens) (P63096 whole entry, looked up): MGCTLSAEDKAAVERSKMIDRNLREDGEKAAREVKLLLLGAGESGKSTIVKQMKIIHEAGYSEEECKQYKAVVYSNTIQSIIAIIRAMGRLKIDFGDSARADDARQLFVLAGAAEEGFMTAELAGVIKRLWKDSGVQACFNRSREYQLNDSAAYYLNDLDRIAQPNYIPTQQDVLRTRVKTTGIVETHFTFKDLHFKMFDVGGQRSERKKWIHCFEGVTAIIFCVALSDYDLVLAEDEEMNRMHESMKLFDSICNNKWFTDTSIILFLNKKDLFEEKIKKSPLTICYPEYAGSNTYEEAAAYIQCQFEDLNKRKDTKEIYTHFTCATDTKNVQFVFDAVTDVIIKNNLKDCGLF
# Procedure, shortened: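 Fluorescence polarization assay: 50 nM Gαi1 with 10 nM FITC-labeled RGS12 GoLoco peptide in 10 mM Tris pH 7.5, 150 mM NaCl, 0.1 mM GDP, 0.05% NP40, 10 min at room temperature with compound.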
# [11] = molecular target: Cytochrome P450 2D6 (Homo sapiens) (UniProt P10635); experiment: qHTS Assay for Inhibitors and Substrates of Cytochrome P450 2D6 (AID 891); also: potency is read from the fitted curve at half-maximal effect; nearly all actives have a fitted effect of over 60% in size
# Chain of Cytochrome P450 2D6 (Homo sapiens) (P10635 whole entry, looked up): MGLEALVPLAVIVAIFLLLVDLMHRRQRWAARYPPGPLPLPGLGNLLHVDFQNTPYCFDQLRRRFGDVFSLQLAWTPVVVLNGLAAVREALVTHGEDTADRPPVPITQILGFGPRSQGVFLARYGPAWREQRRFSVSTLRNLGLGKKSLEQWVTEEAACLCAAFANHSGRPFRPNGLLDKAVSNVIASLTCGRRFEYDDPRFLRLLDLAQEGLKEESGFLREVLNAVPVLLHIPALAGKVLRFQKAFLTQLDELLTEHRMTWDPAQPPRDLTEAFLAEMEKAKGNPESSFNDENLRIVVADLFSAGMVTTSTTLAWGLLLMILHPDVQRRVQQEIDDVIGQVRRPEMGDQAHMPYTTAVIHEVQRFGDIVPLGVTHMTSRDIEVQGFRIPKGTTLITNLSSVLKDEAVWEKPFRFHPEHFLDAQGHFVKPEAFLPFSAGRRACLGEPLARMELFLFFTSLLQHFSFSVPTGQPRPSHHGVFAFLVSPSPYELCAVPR
# Procedure, shortened: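 Human CYP2D6 (5 nM) with 30 uM Luciferin-ME EGE (at Km) in 100 mM KPO4, compound preincubated 10 min, then NADPH regeneration system for 60 min at room temperature. Luciferin read by luminescence; normalized to 1.43 uM quinidine.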
# [12] = molecular target: Muscarinic acetylcholine receptor M1 (Rattus norvegicus) (UniProt P08482); experiment: qHTS Assay for Antagonists of Acetylcholine Muscarinic M1 Receptor: Kinetic Measurement of Intracellular Calcium Response (AID 943); also: nearly all actives have a fitted effect of over 75% in size
# Chain of Muscarinic acetylcholine receptor M1 (Rattus norvegicus) (P08482 whole entry, looked up): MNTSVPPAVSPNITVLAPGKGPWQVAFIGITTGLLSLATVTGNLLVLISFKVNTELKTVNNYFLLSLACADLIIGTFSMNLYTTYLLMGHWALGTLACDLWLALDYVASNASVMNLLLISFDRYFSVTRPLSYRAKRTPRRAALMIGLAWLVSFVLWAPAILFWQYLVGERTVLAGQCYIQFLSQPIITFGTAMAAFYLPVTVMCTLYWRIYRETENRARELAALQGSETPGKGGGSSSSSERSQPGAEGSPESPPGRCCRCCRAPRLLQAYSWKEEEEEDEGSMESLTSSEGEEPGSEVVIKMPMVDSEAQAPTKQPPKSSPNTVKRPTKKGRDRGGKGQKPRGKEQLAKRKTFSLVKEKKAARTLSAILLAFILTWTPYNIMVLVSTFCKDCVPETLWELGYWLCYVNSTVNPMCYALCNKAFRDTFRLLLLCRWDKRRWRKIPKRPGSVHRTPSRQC
# Procedure, shortened: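 CHO cells expressing rat M1 receptor, Fluo-4 loaded, preincubated 10 min with compound, then stimulated with EC80 carbachol (100 nM final). Kinetic calcium fluorescence over 4 min; response taken as peak over basal signal.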
# [13] = molecular target: Muscarinic acetylcholine receptor M1 (Rattus norvegicus) (UniProt P08482); experiment: qHTS Assay for Antagonists of Acetylcholine Muscarinic M1 Receptor: Measurement of IP-One Response (AID 944); also: nearly all actives have a fitted effect of over 75% in size
# Procedure, shortened: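 CHO cells stably expressing rat M1, pretreated 10 min with compound, then stimulated 30 min with carbachol at EC80 (200 nM) in LiCl-containing buffer pH 7.4; IP1 accumulation read by HTRF competition (665/620 nm).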
# [14] = molecular target: Pyruvate kinase (Leishmania mexicana) (UniProt Q27686); experiment: qHTS Validation Assay for Inhibitors of Leishmania Mexicana Pyruvate Kinase (AID 945)
# Procedure, shortened: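 Eight-point qHTS titrations; enzyme 0.2 nM LmPYK (E451W mutant); substrates 0.5 mM PEP, 0.1 mM ADP; 7 mM MgCl2; 1 h room temperature; PKLight luminescence normalized to neutral control.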
# [15] = molecular target: Pyruvate kinase PKM (Homo sapiens) (UniProt P14618); experiment: qHTS Assay for Activators of Human Muscle Pyruvate Kinase (AID 954; active = well fitted curve in the direction sought with a large enough effect, not every such curve was filed as active)
# Procedure, shortened: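 Enzyme was run at intermediate activity so both inhibitors and activators could be detected. ATP formed from ADP and PEP by 0.1 nM human PKM2 during a 1 h room-temperature incubation was quantified by coupled luciferase luminescence.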
# [16] = molecular target: Alpha-galactosidase A (Homo sapiens) (UniProt P06280); experiment: Counterscreen for Glucocerebrosidase Inhibitors: qHTS Assay for Human alpha-Galactosidase at pH 4.5 (AID 992)
# Procedure, shortened: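 Read-out is 4-methylumbelliferone fluorescence (365 nm excitation, 440 nm emission) after a pH 10 NaOH/glycine stop. Reactions held 2 nM enzyme and 80 uM substrate at pH 4.5 for 20 min at room temperature.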
# [17] = molecular target: alpha-glucosidase (Oryza sativa, rice) (UniProt Q653V4); experiment: Counterscreen for Glucocerebrosidase Inhibitors: qHTS Assay for Rice alpha-Glucosidase at pH 5.0 (AID 997)
# Procedure, shortened: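 Rice alpha-glucosidase (4 nM final) with 400 uM 4-methylumbelliferyl-alpha-D-glucopyranoside in citrate buffer pH 5.0, 20 min at room temperature, stopped at pH 10; fluorescence 365/440 nm, compounds 0.7 nM–77 uM, AC50 from Hill fits.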
# [18] = qHTS Assay for Lipid Storage Modulators (AID 1519; calls by dose curve); conditions: Drosophila S3 cells, BODIPY lipid droplet/cell ratio, laser cytometry, cells loaded with oleic acid
# Procedure, shortened: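 Cells seeded at 5,000 per well were treated with compounds over a concentration series and loaded with oleic acid (400 uM, as added). Lipid droplet fluorescence (488 nm excitation, 500-530 nm channel) was read by laser-scanning cytometry and normalized to 20 uM Triacsin C.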
# [19] = molecular target: DNA dC->dU-editing enzyme APOBEC-3G (Homo sapiens) (UniProt Q9HC16); experiment: qHTS for inhibitors of Vif-A3G interactions: Validation (AID 588379)
# Chain of DNA dC->dU-editing enzyme APOBEC-3G (Homo sapiens) (Q9HC16 whole entry, looked up): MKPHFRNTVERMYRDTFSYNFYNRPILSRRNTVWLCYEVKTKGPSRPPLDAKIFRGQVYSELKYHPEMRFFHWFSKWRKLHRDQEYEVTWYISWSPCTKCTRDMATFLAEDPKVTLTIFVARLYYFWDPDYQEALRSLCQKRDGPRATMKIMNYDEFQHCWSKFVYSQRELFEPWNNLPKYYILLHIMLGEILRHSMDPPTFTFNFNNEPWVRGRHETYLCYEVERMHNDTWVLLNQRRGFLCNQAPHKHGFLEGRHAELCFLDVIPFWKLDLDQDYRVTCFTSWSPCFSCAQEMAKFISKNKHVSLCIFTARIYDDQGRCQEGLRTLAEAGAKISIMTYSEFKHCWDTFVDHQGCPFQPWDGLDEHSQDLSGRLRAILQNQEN
# Procedure, shortened: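 HeLa cells stably expressing Vif and A3G-eYFP, 700 cells/well, incubated overnight at 37 deg C, then exposed to compound overnight at 37 deg C. Inhibition of Vif-mediated degradation read as increased yellow fluorescence (Ex 488/Em 500-530) by laser-scanning cytometry.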
# [20] = Counterscreen qHTS for small molecule stabilizers of the endoplasmic reticulum resident proteome: GLuc-NoTag assay (AID 1508627);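 also: SH-SY5Y cells given compound then 100 nM thapsigargin to empty ER calcium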
# Procedure, shortened: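 SH-SY5Y cells stably expressing constitutively secreted GLuc (no SERCaMP tag) were pre-incubated 5 h, treated with compound for 19 h, then 100 nM thapsigargin for 4 h at 37C; medium GLuc read by coelenterazine luminescence.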
# [21] = Cell Viability qHTS for small molecule stabilizers of the endoplasmic reticulum resident proteome (AID 1508629); conditions: cell viability counter-screen, 100 nM thapsigargin for final 4 h;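 also: human SH-SY5Y neuroblastoma cells carrying the GLuc-SERCaMP reporter; compound exposure about 46 h in total before the viability read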
# [22] = molecular target: Cytochrome P450 3A4 (Homo sapiens) (UniProt P08684); experiment: qHTS Assay for Activators of Cytochrome P450 3A4 (AID 885); also: nearly all actives have a fitted effect of over 65% in size
# Chain of Cytochrome P450 3A4 (Homo sapiens) (P08684 whole entry, looked up): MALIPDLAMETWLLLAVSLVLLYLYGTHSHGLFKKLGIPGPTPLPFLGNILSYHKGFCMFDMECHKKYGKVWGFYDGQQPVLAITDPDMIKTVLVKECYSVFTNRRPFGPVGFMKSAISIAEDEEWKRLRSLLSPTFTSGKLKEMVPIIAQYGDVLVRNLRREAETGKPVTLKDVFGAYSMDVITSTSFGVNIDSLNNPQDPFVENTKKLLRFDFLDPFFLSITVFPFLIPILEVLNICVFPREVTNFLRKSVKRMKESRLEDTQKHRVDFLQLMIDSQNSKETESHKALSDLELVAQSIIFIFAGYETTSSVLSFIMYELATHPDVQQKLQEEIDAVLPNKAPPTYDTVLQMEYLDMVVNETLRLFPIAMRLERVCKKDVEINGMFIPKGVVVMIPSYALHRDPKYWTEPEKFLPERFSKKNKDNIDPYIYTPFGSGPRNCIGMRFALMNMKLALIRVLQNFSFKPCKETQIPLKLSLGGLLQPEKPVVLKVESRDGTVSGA
# Procedure, shortened: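 Quantitative HTS format: compounds preincubated with 20nM human CYP3A4 and Luciferin-PPXE substrate at KM, reaction started by NADPH regeneration, stopped after 60 min, luciferase luminescence read 20 min later.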
# [23] = molecular target: Ubiquitin carboxyl-terminal hydrolase 1 (Homo sapiens) (UniProt O94782); experiment: Inhibitors of USP1/UAF1: Pilot qHTS (AID 504865);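 also: rhodamine fluorescence freed from ubiquitin-rhodamine substrate followed over time; top concentration of the series differs between compounds; nearly all actives have a fitted effect of over 35% in size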
# Chain of Ubiquitin carboxyl-terminal hydrolase 1 (Homo sapiens) (O94782 whole entry, looked up): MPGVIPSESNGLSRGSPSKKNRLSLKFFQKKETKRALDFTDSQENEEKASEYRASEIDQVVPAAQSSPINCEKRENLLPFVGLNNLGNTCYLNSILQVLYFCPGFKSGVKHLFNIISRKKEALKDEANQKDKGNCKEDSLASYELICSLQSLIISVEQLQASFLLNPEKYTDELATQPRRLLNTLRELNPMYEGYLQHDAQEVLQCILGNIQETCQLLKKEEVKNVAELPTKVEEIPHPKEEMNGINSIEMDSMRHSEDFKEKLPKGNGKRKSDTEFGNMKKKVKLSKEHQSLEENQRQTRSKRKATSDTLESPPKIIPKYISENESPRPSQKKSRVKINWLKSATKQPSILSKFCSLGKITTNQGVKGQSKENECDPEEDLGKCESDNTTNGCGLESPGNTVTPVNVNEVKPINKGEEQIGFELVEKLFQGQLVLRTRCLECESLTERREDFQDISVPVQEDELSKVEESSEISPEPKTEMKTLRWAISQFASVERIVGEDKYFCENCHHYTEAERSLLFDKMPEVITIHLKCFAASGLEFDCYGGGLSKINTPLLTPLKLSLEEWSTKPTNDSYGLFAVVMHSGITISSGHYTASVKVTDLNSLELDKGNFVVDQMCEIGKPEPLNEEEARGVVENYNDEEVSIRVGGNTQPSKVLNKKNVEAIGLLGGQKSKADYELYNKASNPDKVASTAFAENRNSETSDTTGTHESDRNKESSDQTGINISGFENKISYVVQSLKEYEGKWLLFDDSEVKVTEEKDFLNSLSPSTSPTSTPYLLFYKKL
# Procedure, shortened: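 USP1/UAF1 complex (1nM) preincubated with compound 15 min at room temperature, then Ub-Rho substrate (150nM final) added. Fluorescence read kinetically at 480/540 nm, 6 reads every 60 seconds. Buffer: 50mM HEPES pH 7.8, 0.5mM EDTA, 0.1 mg/ml BSA, 1mM TCEP, 0.01% Tween-20.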
# [24] = Confirmatory qHTS for small molecule stabilizers of the endoplasmic reticulum resident proteome: Secreted ER Calcium Modulated Protein (SERCaMP) assay (AID 1508628); also: nearly all actives have a fitted effect of over 40% in size
# Procedure, shortened: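 SH-SY5Y cells stably expressing GLuc-SERCaMP, treated 16 h with compound (primary 1.53, 7.67, 38.3 uM; confirmation 11 concentrations, up to 76.6 uM), then 100 nM thapsigargin for 4 h. Secreted Gaussia luciferase in medium read by coelenterazine luminescence.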
smiles,measurement,setting,value
COC(=O)[C@@H](c1ccccc1Cl)N1CCc2sccc2C1,Potency,[1],inactive
same,Potency,[2],inactive
CC(CCCCC(=O)Nc1ccc(C(F)(F)F)cc1)NCCc1cnc[nH]1 (stereo unspecified),Potency,[1],inactive
same,Potency,[2],inactive
C[C@]12CC[C@@H](O)C[C@@H]1CC[C@@H]1[C@@H]2CC[C@]2(C)C=CC[C@@H]12,Potency,[1],inactive
same,Potency,[2],inactive
C[C@]12CC3CC(N)(C1)C[C@@](C)(C3)C2,"activity change, negative = inhibition",[3],19.1% (inactive)
same,Potency,[4],inactive
same,"activity change, negative = inhibition",[5],-5.02% (inactive)
same,Potency,[6],> 46 µM (inactive)
same,Potency,[7],> 46 µM (inactive)
same,Potency,[8],inactive
same,Potency,[9],inactive
same,outcome,[10],inactive
same,Potency,[11],0.316 µM (active)
same,Potency,[12],inactive
same,Potency,[13],inactive
same,Potency,[14],inactive
same,outcome,[15],inactive
same,outcome,[16],inactive
same,outcome,[17],inactive
same,"activity change, negative = inhibition",[18]; at 57.5 µM (top of the series),-0.0594% (inactive)
same,max response,[18]; measured here: cell count channel max response,-24.5%
same,max response,[18]; measured here: lipid channel max response,-26.5%
same,Potency,[19],inactive
same,Potency,[1],inactive
same,Potency,[20],inactive
same,max response,[21],-0.737% (inactive)
O=S(=O)(c1cccc2cnccc12)N1CCNCC1,Potency,[6],> 46 µM (inactive)
same,Potency,[7],> 46 µM (inactive)
same,Potency,[8],inactive
same,Potency,[22],inactive
same,Potency,[23],inactive
same,Potency,[19],inactive
same,Potency,[1],inactive
same,Potency,[24],inactive
